PubChem BioAssay AID493185 (National Center for Advancing Translational Sciences (NCATS), 2011)
The source made the active and inactive calls. Entries that show only a call come without a potency. Calls follow the shape of the dose curve; as a rule, active = well fitted activation curve with a large enough effect; inconclusive = small, poorly fitted or top-dose-only effect; inactive = no such curve, though single readings can be large or run the other way.

Assay: Counterscreen for Identifying a Potential Treatment of Ataxia-Telangiectasia: Hit Validation
Conditions: cell-free AlphaLISA/AlphaScreen artifact counterscreen, PBS only, no cells; series mostly up to 76.9 µM
Procedure, shortened: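 Cell-free AlphaLISA counterscreen: compounds (up to 76.7 uM final) in PBS with detection mix of anti-pKAP1 and anti-KAP1 antibodies on donor/acceptor beads plus lysis buffer, incubated 6 hr at 25C before AlphaScreen read.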

SMILES | Potency
CN(C)C(=O)c1nc2ccc(Cl)cn2c1CNCc1cccc(OC(F)(F)F)c1 | inactive
CC(=O)/C(N=Nc1nc2c([nH]1)c(=O)n(C)c(=O)n2C)=C(\C)O | inactive
CC1(C)CC2(CCO1)OC(=O)CC2C(=O)Nc1c(Cl)cccc1Cl (stereo not given) | inactive
O=C(CNCc1cccs1)Nc1cc(S(=O)(=O)N2CCCC2)ccc1Cl | inactive
CC(Oc1ccccc1)C(=O)Nc1cccc(NC(=O)c2ccco2)c1 (stereo not given) | inactive
Cc1ccc(C(=O)Nc2sc3c(c2C(=O)O)CCCCC3)o1 | inactive
O=C(O)c1ccc(C2Nc3ccccc3C(=O)N2Cc2ccccc2)cc1 (stereo not given) | inactive
N#CCN1C(=O)C(=O)N(Cc2cccc(Cl)c2)C1=O | inactive
COc1cc(CCC(C)NCc2ccccc2)ccc1O (stereo not given) | inactive
CN(C)C(=O)CN(C)S(=O)(=O)c1ccc(Cl)cc1 | inactive
CC(C)c1ccc(-c2cc(C(=O)N3CCOCC3)c3cc(Br)ccc3n2)cc1 | inactive
CCc1ccc(NC(=O)N[C@H](C(=O)O)C(C)CC)cc1 (stereo not given in full) | inactive
O=C(CCCn1nnnc1CN1CCOCC1)N1CCC(c2ccc(F)cc2)C1 (stereo not given) | inactive
Clc1cccc(Cl)c1CSc1nnc(-c2ccncc2)s1 | inactive
CC1CC(C)CN(S(=O)(=O)c2ccc(C(=O)NCCCn3ccnc3)cc2)C1 (stereo not given) | inactive
Cc1cc(C)n2nc(C(=O)OCCOc3ccc(F)cc3)nc2n1 | inactive
C=CCC(CC)C(=O)NC(=O)N1CCCc2ccccc21 (stereo not given) | inactive
CCn1nc(C)c(CNC(=O)c2cc(COc3ccc(F)cc3Cl)on2)c1C | inactive
O=C(CSc1nnc(CNC(=O)c2ccccc2)o1)NCCc1ccccc1 | inactive
CNC(=O)/C=C/c1cc(C(=O)c2ccc(Cl)cc2Cl)cn1C | inactive

SMILES | Potency
NCC(=O)c1cccc2ccc[n+]([O-])c12 | inactive
CC1Cc2ccccc2N1C(=O)CSc1nnnn1-c1ccc2c(c1)OCCO2 (stereo not given) | inactive
O=C(O)CCC(=O)NN1C(=O)c2ccccc2NC1c1ccco1 (stereo not given) | inactive
COC(=O)c1cccc2c1-c1ccccc1/C2=N\NC(N)=O | inactive
Cc1nnc(SCC(=O)NC(=O)Nc2ccc3c(c2)OCCO3)n1N | inactive
CC(C)(CN1CCN(c2ccccc2)CC1)NS(=O)(=O)c1ccccc1 | inactive
COc1ccc2c(c1)c(N=NC(N)=S)c(O)n2CC(=O)c1ccccc1 | inactive
O=C(Nc1cccc([N+](=O)[O-])c1)N1CCCc2ccccc21 | inactive
O=C(CCCC(=O)N1CCCC1)N1CCCC1 | inactive
C=CCN1C(=O)/C(=C/C(=O)OC)S/C1=N\NC(=O)c1ccccc1 | inactive
N#C/C(=C/c1ccc(F)cc1)C(N)=S | inactive
Cc1ccccc1OCC(=O)Nc1cccc(C(=O)O)c1 | inactive
Cc1ccc2c(c1)C(=O)CC(O)(C(F)(F)F)O2 (stereo not given) | inactive
COc1cccc(OCCc2c(C)n[nH]c2C)c1 | inactive
COc1ccc(CCNC(=O)C2CCN(S(=O)(=O)c3ccc(OC)c(OC)c3)CC2)cc1OC | inactive
CSc1nc2ccccc2nc1N(C)S(=O)(=O)c1ccc(C)cc1 | inactive
CNC(=O)Cc1csc2ccc(C)cc12 | inactive
CC(=O)Nc1ccc(NC2=CC(=O)c3ccccc3C2=O)cc1 | inactive
COc1ccccc1NC(=O)C1CCCN(S(=O)(=O)c2ccc(-n3cnnn3)cc2)C1 (stereo not given) | inactive
COc1cccc(CNC(=O)C(CC(C)C)NC(=O)c2ccccc2C)c1 (stereo not given) | inactive
